The source of these data is PubChem BioAssay AID624171 (National Center for Advancing Translational Sciences (NCATS), 2012).

The campaign covered roughly 410,000 compounds. About 1,200 (0.29%) were called active. Another 2% or so got no clear call; they are omitted. For the sample, actives were picked, then their nearest neighbours and some compounds at random. Unmarked numbers belong to inactive results. Calls follow the shape of the dose curve; as a rule, active = well fitted activation curve with a large enough effect; inconclusive = small, poorly fitted or top-dose-only effect; inactive = flat fitted curve, though single readings scatter.
Potency is read from the fitted curve at half-maximal effect.

The nature of the test: qHTS of Nrf2 Activators. Also: nearly all actives have a fitted effect of over 65% in size. As to activation: % of control where 0% means no effect. The conditions noted are these: AREc32 ARE-luciferase reporter (MCF7-derived line), luminescence, 24 h; series mostly up to 46.1 µM; activation: at the top concentration. From the text: Many diseases have some form of oxidative stress injury and ties to inflammation, causing a host of problems for the patient. The antioxidant response element (ARE) plays an important role in alleviating the harmful effects of oxidative stress. The antioxidant response element (ARE) is a transcriptional regulatory element involved in the activation of genes coding for a number of antioxidant proteins and detoxifying enzymes. These enzymes work in concert to protect tissues from oxidative insults and chemical toxicities in human hepatocytes and immune cells. The protective effects of ARE activation are primarily triggered through Nrf2 (NF-E2-related factor) binding to and activating AREs. It is known that Nrf2 controls the production of over 250 antioxidant and detoxification proteins (Hu et al., 2006), thereby protecting tissues by increasing cellular antioxidant content and suppressing inflammatory signaling pathways. The transcription factor Nrf2 is a central link between oxidative chemicals, such as phenolic antioxidants and electrophilic compounds, and the activation of ARE. Nrf2 levels are constitutively low as a consequence of its interaction with Keap1, which targets its degradation (Zipper and Mulcahy, 2002). Electrophiles react with key cysteine residues in Keap1, releasing Nrf2 and allowing its translocation to the nucleus. Once within the nucleus, Nrf2 complexes with coactivators such as p300, and binds to the AREs to induce gene transcription of cytoprotective enzymes, resulting in the prevention of toxicity. Activation of Nrf2 protects tissues by increasing cellular antioxidant content and suppressing inflammatory signaling pathways. Identifying novel and potent Nrf2 activators by using the AREc32 cell line to detect ARE activation by small molecules will lead to the identification and development of probes to study protective pathways in multiple tissues. These specific probes are essential to study the ARE pathway, and eventually to determine whether this pathway does activate genes that could protect against a host of diseases, including cardiovascular diseases, obesity, diabetes, Alzheimer's, and Parkinson's disease.
This project's aim is to identify novel and potent Nrf2 activators by using the AREc32 cell line to detect ARE activation by small molecules, which will lead to the identification and development of probes to study the ARE pathway.
NIH Chemical Genomics Center [NCGC]
NIH Molecular Libraries Probe Centers Network [MLPCN]
Assay Submitter (PI): Curtis Klaassen, University of Kansas Medical Center
5 uL of 1000 cells/well of AREc32_Fluc cells are seeded into 1536-well plate in OPTI-MEM medium with 5% FBS. The plates are incubated overnight at 37 deg C with 5% CO2. Then through pin tool transfer, 23 nL of compounds are added to each well before a 24 hr incubation at 37 deg C with 5% CO2. After the addition of 2.5 uL of Steady-Glo. the plates are kept at RT for 30 min, before they are read on the ViewLux.
In the case of `C=CCSc1nsc(NC(=O)Nc2cccc(C(C)=O)c2)n1`, the activation is -0.163% [at 9.22 µM].

Turning to `O=C(N/N=C/c1cccc([N+](=O)[O-])c1)c1ccncc1`, the Potency was 12.6 µM (active).

For the molecule `COc1ccc(N2C(=O)CC(N3CCC(C(N)=O)CC3)C2=O)cc1` (stereo not given), the “activation” value was 2.6%.

For the molecule `O=C(/C=C/c1ccc2c(c1)OCCO2)c1ccc(O)cc1`, the Potency was 5.01 µM (active).

On to `Cc1ccccc1C(=O)OC1OC(=O)C(Cl)=C1Nc1ccccc1` (stereo not given), for which the Potency is 15.8 µM (active).

As to `O=C(Nc1c(-c2ccc(F)cc2)nc2ccccn12)c1cccc(F)c1`, the “activation” value is 0.635%.

Regarding `O=C(Nc1ccc2ccccc2c1[N+](=O)[O-])c1ccccc1`, the Potency is 14.1 µM (active).

Consider `Cc1ccc2[nH]c3c(=O)n(CC(=O)NC(C)C)ncc3c2c1`, for which the “activation” value is -0.0426%.

With `Cc1cccc(C(=O)Nc2ccc(-c3nc4ncccc4o3)cc2C)c1`, the “activation” value is 0.321%.

For the molecule `O=C(COC(=O)/C=C/c1ccc2c(c1)OCO2)NC1CCS(=O)(=O)C1` (stereo not given), the “activation” value was 5.37%.

Take `CCC(C(=O)Nc1cc(OC)ccc1OC)n1c(=O)c(C(F)(F)F)nc2ccccc21` (stereo not given): the “activation” value was -0.375%.

Consider `Cc1cc(C)c(-c2n[nH]c3c2C(c2ccccc2F)N(CCO)C3=O)c(O)c1` (stereo not given), for which the “activation” value is 3.93%.

As for `CCC(=O)Nc1cccc(-c2nc3cc(C)ccc3o2)c1`, the “activation” value was 8.65%.

On to `C=CCSc1nnc2c(n1)-c1cccc3cccc-2c13`, for which the Potency is 12.6 µM (active).

Take `Cc1ccc(-c2nnc(SCC(=O)NCc3ccccc3)nc2-c2ccc(C)cc2)cc1`: the “activation” value is 5.5%.

As for `O=C(c1ccc(F)cc1)N1CCCC(C(=O)N2CCCCC2)C1` (stereo not given), the “activation” value was -0.854%.

As for `CN(C)CCCn1c(-c2ccc(Cl)cc2)csc1=Nc1ccccc1`, the “activation” value was -0.674%.

Regarding `Fc1ccc(CSc2nc(NCc3ccccc3)c3ccccc3n2)cc1`, the “activation” value was 6.47%.

Take `Cc1c(Cl)cccc1NC(=O)c1noc2c1CCCC2`: the “activation” value is 14.5%.

Consider `CC(C)c1ccc(NC(=O)C2CCN(c3nc(-c4ccc(C(C)C)cc4)no3)CC2)cc1`, for which the “activation” value is -5.01%.

Take `Cc1csc2nc(COc3ccc(NC(=O)COc4ccccc4)cc3)cc(=O)n12`: the “activation” value is -0.0829%.

For `CC(C)c1cc(NCc2ccccn2)n2c(nc3ccccc32)c1C#N`, the “activation” value was -0.266%.

On to `COCc1c(C(=O)OCC(=O)Nc2ccc(OC(F)F)cc2)oc2ccccc12`, for which the “activation” value is -0.783%.

With `Cc1ccc(NC(=O)c2oc3ccccc3c2C)c([N+](=O)[O-])c1`, the “activation” value is 2.17%.

For the molecule `COc1ccc(C(=O)Nc2onc3c2CCCC3)cc1`, the “activation” value is -0.816%.

For the molecule `O=C(Nc1ccccc1Cl)Nc1cccc2cccnc12`, the Potency is 12.6 µM (active).

With `S=c1[nH]nc(/C=C/c2ccccc2)o1`, the “activation” value was -1.05%.

On to `CC(=O)c1nn(-c2ccc(OC(F)(F)F)cc2)nc1Nc1ccccc1`, for which the “activation” value was 1.31%.

Turning to `N#Cc1ccc(C2N=C(c3ccccc3)NO2)cc1` (stereo not given), the “activation” value was 13.3%.

Regarding `CC(C)C(=O)Nc1nc2c(s1)CC(C(C)(C)C)CC2` (stereo not given), the “activation” value is 8.99%.

As for `O=C1/C(=C\c2ccc(O)cc2)CCC1CNc1ccc(Cl)cc1` (stereo not given), the Potency was 11.2 µM (active).

As for `COc1ccc(Br)cc1CN(C)CC(=O)Nc1cc([N+](=O)[O-])ccc1OC`, the “activation” value was 0.584%.

Take `COC(=O)c1cccc(Cn2nnc3sc4c(c3c2=O)CCC(C(C)(C)C)C4)c1` (stereo not given): the “activation” value was 0.258%.

With `O=C(CSc1n[nH]c(=O)n1-c1ccccc1)Nc1ccccc1C(F)(F)F`, the “activation” value is 0.332%.

Consider `Cc1ccc(-c2nc(SCc3ccc(Br)cc3)n3[nH]c(=O)cc3n2)cc1`, for which the “activation” value is 9.22%.

Consider `COc1ccc(OCCCC(=O)OC(C)C(=O)Nc2ccccc2[N+](=O)[O-])cc1` (stereo not given), for which the “activation” value is 0.218%.

As for `O=S(=O)(c1ccc(F)cc1)N1CCN(Cc2ccccc2C(F)(F)F)CC1`, the “activation” value was -0.452%.

As for `COc1ccc(-c2nnc(SCC(=O)Nc3ccc(C(C)C)cc3)nc2-c2ccc(OC)c(OC)c2)cc1OC`, the “activation” value is 4.8%.

As for `O=C(CN1C(=O)COc2ccccc21)Nc1ccc(F)cc1`, the Potency was 12.6 µM (active).

Consider `C#CCSc1nnc(-c2sc3ccccc3c2Cl)o1`, for which the Potency was 4.47 µM (active).

As to `COc1ccccc1NC(=O)c1cc(S(=O)(=O)NCCc2ccccc2)ccc1F`, the “activation” value is -0.532%.

For the molecule `Cc1ccccc1CNC(=O)CCCn1nc(C)c2sc3ccccc3c2c1=O`, the “activation” value is -0.165%.

On to `Cc1cc(NC(C)C)n2c(nc3ccccc32)c1C#N`, for which the “activation” value was -0.5%.

`CCOc1cc(NC(=O)c2ccccc2C(=O)O)c(OCC)cc1NC(=O)c1ccccc1F`: the “activation” value is 4.13%.

For the molecule `O=C(Nc1cc(-c2nc3ncccc3o2)ccc1Cl)c1ccco1`, the Potency is 6.31 µM (active).

As for `Cc1ccc(Cc2c(-c3ccco3)nc3ccc(Cl)cn23)cc1`, the Potency is 12.6 µM (active).

Regarding `COc1ccc(-c2csc(-c3c(N)c(C(=O)c4ccc(OC)c(OC)c4)n4ccccc34)n2)cc1`, the “activation” value is -0.693%.

Take `O=C(CN1C(=O)COc2ccc(S(=O)(=O)N3CCOCC3)cc21)N1CCN(c2cccc(Cl)c2)CC1`: the “activation” value was -1.02%.

For the molecule `CCc1cccc(NC(=O)COC(=O)C2CCN(c3ccc(C(F)(F)F)cn3)CC2)c1`, the “activation” value is -0.0951%.

For the molecule `CCCc1nc2c3ccccc3ccn2c1Cc1ccccc1C(F)(F)F`, the “activation” value was 10.7%.
